Experimental data published in PubChem BioAssay AID504332 (National Center for Advancing Translational Sciences (NCATS), 2011).
The campaign covered roughly 350,000 compounds. About 31,000 (8.9%) were called active. About 15% were inconclusive and are not listed. The entries come from a sample that favours actives as a whole. Unmarked numbers belong to inactive results. Calls come from the whole dose curve; as a rule, active = well fitted inhibition curve with a large enough effect; inconclusive = small, poorly fitted or top-dose-only effect; inactive = no such curve, though single readings can be large or run the other way.

Each molecule was assayed against Histone-lysine N-methyltransferase EHMT2 (Homo sapiens) (UniProt Q96KQ7) (assay: qHTS Assay for Inhibitors of Histone Lysine Methyltransferase G9a). Conditions: G9a H3K9 monomethylation, AlphaScreen, 2 h; series mostly up to 59 µM; activity, negative = inhibition: at the top concentration.
Chain of Histone-lysine N-methyltransferase EHMT2 (Homo sapiens) (Q96KQ7 913-1193 limits assumed): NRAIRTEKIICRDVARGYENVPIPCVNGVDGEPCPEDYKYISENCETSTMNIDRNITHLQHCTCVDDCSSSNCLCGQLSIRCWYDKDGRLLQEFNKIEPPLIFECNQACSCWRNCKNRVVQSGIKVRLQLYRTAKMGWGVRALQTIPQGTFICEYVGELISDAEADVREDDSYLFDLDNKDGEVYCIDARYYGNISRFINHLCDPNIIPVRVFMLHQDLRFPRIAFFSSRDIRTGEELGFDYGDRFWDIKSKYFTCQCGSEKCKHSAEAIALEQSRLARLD
From the text: Methylated lysines, on the N-terminal tails of histone proteins serve as epigenetic markers to recruit factors that can then modify local chromatin structure to lead to functional consequences. G9a and other members of the SUV39 family of the SET domain-containing superfamily of histone lysine methyltransferases (HMT) have been identified to specifically methylate Lys9 of histone H3 (H3K9). G9a catalyzes the mono- and di-methylation of H3K9 in mammalian euchromatic regions, where the resulting H3K9me2 is indicative of transcriptional repression. […] The inhibition of G9a will result in transcriptional activation and work synergistically with DNA methyltransferase and histone deacetylase inhibitors, to kill cancer cells. This qHTS assay for identification of G9a inhibitors is a chemiluminescence based AlphaScreen (PerkinElmer). Methylation of biotinylated-histone peptide is measured through specific antibody-based detection, in conjunction with streptavidin-coated donor and anti-IgG antibody-coated acceptor beads. The method is particularly well suited for detection of inhibitors acting by the desired histone peptide competitive mechanism and is applicable to testing other HMTs. Although AlphaScreen has significant advantages with its utility in a variety of epigenetic target assays, the primary screening data provided in this deposition should be used with caution due to the prevalence of screening artifacts. An AlphaScreen counterscreen is highly recommended to be run against any putative actives to eliminate non specific artifacts. Alternatively, one can use other AlphaScreen assays in PubChem to filter out promiscuous hits. Quinn et al. A chemiluminescence-based method for identification of histone lysine methyltransferase inhibitors. Mol Biosyst 6(5): 782-8. 2010. PMID: 20567762 [2] Baell,Holloway. New substructure filters for removal of pan assay interference compounds (PAINS) from screening libraries and for their exclusion in bioassays. J Med Chem. 53(7):2719-40. 2010. PMID: 20131845 NIH Molecular Libraries Probe Production Network [MLPCN] NIH Chemical Genomics Center [NCGC] Structural Genomics Consortium (SGC) NIH Grant: 5U54 MH084681-02
To each well of a 1,536w plate, 2ul of HMT enzyme (final 20nM) were added, using a nanoliter dispenser. The G9a- and GLP-inhibitor BIX-01294 (CID: 25150857) are used as an intraplate control, with a 16-point titration in duplicate. A Kalypsys pin-tool transferred 23nl of library compound solution in DMSO to each well. Following a 15 min incubation of enzyme with compounds at room temperature, 1ul mixture of b-H3K9 peptide substrate (final 500nM) and SAM cofactor (final 20uM) were added. Reactions were allowed to proceed at room temperature for 2 hours. Methylated b-H3K9 peptide product was detected with 0.5 ug/mL rabbit polyclonal anti-monomethyl histone H3K9 antibody (Abcam Inc., Cambridge, MA) and 20 ug/mL each streptavidin-coated donor and anti-rabbit IgG acceptor AlphaScreen beads. Antibody and beads were added in a 1ul dispense, for a final volume of 4ul, and plates were incubated, protected from the light, for 10 min at room temperature. Microplates were then read on an EnVision multilabel plate reader using the 1,536 plate HTS AlphaScreen aperture (excitation time 80 ms, measurement time 240 ms).
% is set by controls: 0 for no effect and ±100 for the full control effect; potency is the fitted concentration of half-maximal effect.
Note: nearly all actives have a fitted effect of over 75% in size.

First: CC(=O)Nc1ccc(NC(=O)c2cc3sccc3n2Cc2ccc(F)cc2)cc1
Second: CC(OC(=O)CCC(=O)c1ccccc1)C(=O)Nc1ccc(F)cc1 (stereo not drawn)
The “activity, negative = inhibition” value of the first is higher: -9.34% for the first, -46% for the second.

First: COc1ccc(NC(=O)C2CCCN(S(=O)(=O)c3c(C)[nH]c(=O)[nH]c3=O)C2)c(OC)c1 (stereo not drawn)
Second: COc1ccc(S(=O)(=O)c2cn(C)c3cc(N4CCCCC4)c(F)cc3c2=O)cc1
The “activity, negative = inhibition” value of the first is higher: 3.84% for the first, 0.173% for the second.

Going from `CCOC(=O)CNC(=O)c1nn(-c2cccc(OC)c2)c(=O)c2ccccc12` to `COc1cc(NC(=O)c2nn(-c3ccc(C)cc3)c(=O)c3c2c2ccccc2n3C)cc(OC)c1OC`, the “activity, negative = inhibition” value rises from -38.4% to 7.8%.

Compared with `C=CCn1c(COc2ccccc2)nnc1SCC(=O)NCC(=O)OCC`, `CCOc1ccc(S(=O)(=O)N(CC(=O)NCCSCc2ccc(C)cc2)c2ccccc2)cc1` is higher in “activity, negative = inhibition” value: -35.1% for the first, 0.479% for the second.

Going from `CN(C)c1cccc(C(=O)Nc2nc3ccc(S(=O)(=O)NC(C)(C)C)cc3s2)c1` to `Cc1ccc(NC(=O)C(Cc2ccccc2)NS(=O)(=O)c2ccc3c(c2)oc(=O)n3C)cc1C` (stereo not drawn), the “activity, negative = inhibition” value rises from -4.07% to 11.1%.

Going from `CCc1nc(Nc2ccc3nccnc3c2)c2oc3ccccc3c2n1` to `CCc1ccc(NC(=O)c2cnc3c(-c4ccccc4)c(C)nn3c2C)cc1`, the “activity, negative = inhibition” value rises from -36.3% to 4.34%.

Compared with `c1ccc(Cc2ccc(OCCn3ccnc3)cc2)cc1`, `Brc1ccc(OCCn2ccnc2)cc1` is lower in “activity, negative = inhibition” value: 4.59% for the first, -9.05% for the second.

Compared with `CCOc1ccc(CNC(=O)CCc2c(C)nn(-c3ccc(N4CCCCC4)nn3)c2C)cc1`, `Cc1ccc(Cn2c(CNC(=O)Cc3cccc(C)c3)nc3cccnc32)cc1` is higher in “activity, negative = inhibition” value: -22.9% for the first, 5.94% for the second.

Going from `COc1ccccc1CSc1nc2ccccc2[nH]1` to `COc1ccccc1CC(=O)Nc1ccc([N+](=O)[O-])cc1OC`, the “activity, negative = inhibition” value falls from 13.9% to -8.27%.

Compared with `CCOC(=O)C1=C(c2ccccc2)Nc2ncnn2C1c1ccc(Cl)cc1` (stereo not drawn), `COc1ccc2c(c1)CCc1c(C(=O)Nc3cc(C)ccc3O)noc1-2` is higher in “activity, negative = inhibition” value: -29.8% for the first, -23.4% for the second.

`Cc1cc(C(C)(C)C)cc(C)c1N` was tested, and the “activity, negative = inhibition” value was -0.892%.

In the case of `CCOC(=O)CNC(=O)CSc1nnc(COc2ccc(Cl)cc2)n1CC`, the Potency is reported as 20 µM (active).
In the case of `CCOC(=O)CNC(=O)CSc1nnc(-c2cccc(OC)c2)n1CC`, the Potency is reported as 50.1 µM (active).
`CCc1nc(Nc2ccc(NC(C)=O)cc2)c2oc3ccccc3c2n1` was tested, and the Potency was 50.1 µM (active).
In the case of `Clc1c(OCCCn2ccnc2)ccc2ccccc12`, the Potency is reported as 79.4 µM (active).
With `COc1ccccc1CSc1ncc(-c2ccc([N+](=O)[O-])cc2)[nH]1` the Potency was 8.91 µM (active).
In the case of `CCS(=O)(=O)Nc1ccc(C(=O)NCCSc2ccccc2)cc1`, the Potency is reported as 79.4 µM (active).
With `N#Cc1c(-c2ccccc2)cc(-c2ccccc2)nc1SCC(=O)O` the Potency was 11.2 µM (active).
With `Oc1ccc(/C=N/N(Cc2ccccc2)c2ccccc2)cc1` the Potency was 39.8 µM (active).
`Fc1ccccc1/C=C1\CCCC2=C1Nc1ncnn1C2c1ccccc1F` (stereo not drawn) was tested, and the Potency was 35.5 µM (active).
`CC(C)(C)c1ccc(Oc2ccc(N)cc2)cc1` was tested, and the Potency was 50.1 µM (active).

Compared with `CCn1c(COc2ccc(OC)cc2)nnc1SCC(=O)Nc1cc(OC)ccc1OC`, `CCn1c(SCC(=O)Nc2nccs2)nnc1-c1ccncc1` is lower in activity, negative = inhibition: 7.11% [at 12.7 µM] for the first, -2.99% [at 12.7 µM] for the second.

First: O=C(CSc1nnc(N2CCOCC2)n1-c1cccc(F)c1)N1CCN(c2ccccn2)CC1
Second: CCCN(C(=O)c1nc2nccc(C)n2n1)c1c(N)n(Cc2ccccc2)c(=O)[nH]c1=O
The activity, negative = inhibition of the first is lower: -9.34% [at 12.7 µM] for the first, 3.83% [at 12.7 µM] for the second.

Going from `CCCCCN(C(=O)CCC(=O)OCCOc1ccc(OC)cc1)c1c(N)n(CCCC)c(=O)[nH]c1=O` to `CCSc1nc(-c2ccc(OC)cc2)cc(-c2ccc(OC)cc2)c1C#N`, the “activity, negative = inhibition” value rises from -22.8% [at 102 µM] to 9.7% [at 102 µM].

Compared with `O=C(NCCSc1ccccc1)c1ccco1`, `Cc1ccc(C(=O)NCCNS(=O)(=O)c2ccccc2)cc1` is lower in “activity, negative = inhibition” value: 16.8% [at 102 µM] for the first, -7.76% [at 102 µM] for the second.

First: O=C(Nc1ccc(S(=O)(=O)NCC2CCCO2)cc1)c1ccc(F)cc1 (stereo not drawn)
Second: O=C(N/N=C/c1ccc(OCc2ccccc2)cc1)c1ccc(O)cc1
The “activity, negative = inhibition” value of the first is lower: -3.3% [at 102 µM] for the first, 6.52% [at 102 µM] for the second.

First: N#Cc1c(C(F)(F)F)cc(-c2ccc(Cl)cc2)nc1SCC(=O)O
Second: CC1=C(C(N)=O)C(c2ccc(Br)cc2)n2ncnc2N1 (stereo not drawn)
The “activity, negative = inhibition” value of the first is lower: -33.3% [at 102 µM] for the first, -24.4% [at 102 µM] for the second.

First: O=C(NCc1ccc2c(c1)OCO2)c1c(O)nc2sccn2c1=O
Second: O=C(C[n+]1ccccc1)N/N=C/c1ccc(O)cc1
The “activity, negative = inhibition” value of the first is lower: -48.6% [at 102 µM] for the first, -14.7% [at 102 µM] for the second.

`COC(=O)C1CCN(C(=O)NC2CC(=O)N(c3ccc4c(c3)OCCO4)C2)CC1` (stereo not drawn) showed an activity, negative = inhibition of 21.6% [at 0.501 µM].

First: CCc1nc(N2CCN(c3nc(C)cc(C)n3)CC2)c2oc3ccccc3c2n1
Second: Cc1ccccc1S(=O)(=O)N1[C@@H](c2cccc(Cl)c2)C(C(=O)O)=CC[C@H]1c1ccc(Cl)cc1
The activity, negative = inhibition of the first is higher: 2.59% [at 2.33 µM] for the first, -5.32% [at 2.33 µM] for the second.
